Laboratory results: PubChem BioAssay
A number with no mark means an inactive call. Results filed as inconclusive are left out. The source made the active and inactive calls.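 The calls were made as follows, unless noted: active = cell viability at or below a set limit in both duplicate runs, the limit being the all-compound median minus 4 SD (cut at about 23% in these data, passing the limit was not always enough); inconclusive = no clear call, values can overlap the other calls; inactive = the rest.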

Test: viability gain of MRP-1-high H69AR cells under doxorubicin, pilot screen, MRP-1 activator project, CellTiter-Glo, duplicate (AID 807;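 active = viability increase at or above a cutoff of the median across tested compounds plus 3 SD, cut at about 8.5% in these data, passing the limit was not always enough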;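 also: compound pretreatment 18-22 h then 72 h combined with doxorubicin; 0% = doxorubicin alone and 100% = vehicle without doxorubicin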)
Details: H69AR viability with doxorubicin, CellTiter-Glo luminescence; at 10 µM; active compounds read high

SMILES	viability increase
O=C(CNC(=O)Cn1ccc2ccccc2c1=O)NCCCN1CCN(c2cccc(Cl)c2)CC1	-5.42%
COc1ccc(C(=O)Nc2ccccc2-c2nnn(CC(=O)NCc3ccco3)n2)cc1	-2.04%
CC(=O)c1ccc(N2CCN(C(=O)c3ccc(NC(=O)C4CCCO4)cc3)CC2)cc1 (stereo not given)	-3%
CCOC(=O)N1CCN(c2nc(SC)nc3sc4c(c23)CC(C)(C)OC4)CC1	-5.82%
CCOc1ccc(-n2c(SCC(N)=O)nc3c(c2=O)SCC3)cc1	-0.72%
CCn1cc(C(=O)NCc2cccnc2)c2cc(OC)c(OC)cc2c1=O	-2.26%
Cc1ccc(C(=O)c2cn[nH]c2-c2cc(Cl)ccc2O)cc1	-0.14%
COCCn1c(=O)[nH]c2cc(C(=O)NCCN3CCN(c4ccccc4F)CC3)ccc2c1=O	-1.27%
C=CCOC(=O)CCCC(=O)NC1CCCCC1	-0.4%
CCN1CCN(Cc2nc3c(c(=O)n(C)c(=O)n3C)n2CCCc2ccccc2)CC1	-4.04%
c1cncc(CNc2c3c(nc4nnnn24)CCCC3)c1	-2.59%
CCOc1ccc(-n2c(SCC(=O)Nc3ccc4c(c3)OCCO4)nc3c(c2=O)SCC3)cc1	-2.09%
N#C/C(=C1\CCCN1)c1ccc2ccccc2n1	-4.02%
CN1CCCCc2c1[nH]c1ccccc1c2=O	-3.35%
CC(=O)Nc1cc(OC(=O)c2ccco2)cc(OC(=O)c2ccco2)c1	-2.27%
O=C(Cn1nnc(-c2ccccc2NC(=O)c2ccccc2F)n1)NCc1ccco1	-6.92%
CCCCC(NC(C)=O)c1nc2ccccc2n1CCCC (stereo not given)	-4.34%
NC1=C(c2ccc(F)cc2)C(=O)CS1	-1.22%
COc1ccc(CNc2oc(COc3ccccc3)nc2C#N)cc1	-2.11%
O=C(CCCOc1ccccc1)Nc1nnc(C2CCCO2)s1 (stereo not given)	-2.89%

SMILES	viability increase
CCN(CC)S(=O)(=O)c1cc(Br)ccc1OC	-4.03%
COC(=O)c1cn(NC(=O)C2CCCCC2)c(=O)c2ccccc12	-1.25%
CC(C)Sc1nc(N)c2c3c(sc2n1)CN(C)CC3	-3.04%
CCOC(=O)N1CCC(NC(=O)C(NC(=O)C2CCCCC2)C(C)C)CC1 (stereo not given)	-1.25%
CCOc1cc(C2C(C(=O)c3ccco3)=C(O)C(=O)N2CCc2ccccc2)ccc1O (stereo not given)	-1.77%
COc1cc2c(cc1OC)C(C(=O)Nc1cccc(C)n1)C(c1cccnc1)N(C)C2=O (stereo not given)	-3.94%
CCCC(=O)Nc1cc(C)c(NC(=O)Cc2ccccc2)cn1	-1.76%
Cc1cccc(C)c1NC(=O)CSc1nnc([C@@H]2CCCN2C(=O)OC(C)(C)C)o1	-1.42%
COc1cc(C2/C(=C(\O)c3cc(C)ccc3C)C(=O)C(=O)N2CCN(C)C)ccc1O (stereo not given)	-1.94%
Cc1cc(C)nc(NS(=O)(=O)c2ccc(NC(=O)c3cccs3)cc2)n1	-2.29%
CC1CCCN(c2nc3c(c(=O)n(C)c(=O)n3C)n2Cc2ccccc2)C1 (stereo not given)	-2.17%
OCC1(c2cc(C(F)(F)F)n[nH]2)CCCCC1	-2.12%
Cn1cc(S(=O)(=O)CC(=O)Nc2ccc3c(c2)OCCO3)c2ccccc21	-1.77%
S=c1nc(-c2ccccc2)n(CCN2CCOCC2)c2c1CCCC2	-4.18%
Cc1cc(C)n(-c2cc(=O)n(C)c(=O)n2C)n1	-2.96%
CN(C)/C=N/c1c(C#N)cnn1-c1nc2ccccc2s1	-3.38%
CC(C)N(C(=O)C1CC(=O)OC12CCCCC2)C(C)C (stereo not given)	-0.41%
Cc1cccc(N2CCN(c3nc4ccccc4n4cnnc34)CC2)c1C	-4.42%
Cc1ccc(C(=O)N2CCN(C)CC2)cc1S(=O)(=O)N1CCCCC1	-2.65%
Brc1cc(Br)c2ncnc(N3CCCCC3)c2c1	-7.95%

Test: growth suppression of beta-catenin knockout HCT116, pilot screen, human colon tumor cells (AID 823);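 also: 0% = wells killed by 20 µM Hyamine and 100% = untreated DMSO cell wells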
Details: CellTiter-Glo, 60 h, at 10 µM, active compounds read low

SMILES	viability
O=C(CNC(=O)Cn1ccc2ccccc2c1=O)NCCCN1CCN(c2cccc(Cl)c2)CC1	57.3%
COc1ccc(C(=O)Nc2ccccc2-c2nnn(CC(=O)NCc3ccco3)n2)cc1	78%
CC(=O)c1ccc(N2CCN(C(=O)c3ccc(NC(=O)C4CCCO4)cc3)CC2)cc1 (stereo not given)	91.2%
CCOC(=O)N1CCN(c2nc(SC)nc3sc4c(c23)CC(C)(C)OC4)CC1	87.5%
CCOc1ccc(-n2c(SCC(N)=O)nc3c(c2=O)SCC3)cc1	98.2%
CCn1cc(C(=O)NCc2cccnc2)c2cc(OC)c(OC)cc2c1=O	95.7%
Cc1ccc(C(=O)c2cn[nH]c2-c2cc(Cl)ccc2O)cc1	95.7%
COCCn1c(=O)[nH]c2cc(C(=O)NCCN3CCN(c4ccccc4F)CC3)ccc2c1=O	94.3%
C=CCOC(=O)CCCC(=O)NC1CCCCC1	95.6%
CCN1CCN(Cc2nc3c(c(=O)n(C)c(=O)n3C)n2CCCc2ccccc2)CC1	91%
c1cncc(CNc2c3c(nc4nnnn24)CCCC3)c1	90%
CCOc1ccc(-n2c(SCC(=O)Nc3ccc4c(c3)OCCO4)nc3c(c2=O)SCC3)cc1	84.1%
N#C/C(=C1\CCCN1)c1ccc2ccccc2n1	94.2%
CN1CCCCc2c1[nH]c1ccccc1c2=O	95.8%
CC(=O)Nc1cc(OC(=O)c2ccco2)cc(OC(=O)c2ccco2)c1	103%
O=C(Cn1nnc(-c2ccccc2NC(=O)c2ccccc2F)n1)NCc1ccco1	73.9%
CCCCC(NC(C)=O)c1nc2ccccc2n1CCCC (stereo not given)	86.6%
NC1=C(c2ccc(F)cc2)C(=O)CS1	91.1%
COc1ccc(CNc2oc(COc3ccccc3)nc2C#N)cc1	79%
O=C(CCCOc1ccccc1)Nc1nnc(C2CCCO2)s1 (stereo not given)	102%

SMILES	viability
CCN(CC)S(=O)(=O)c1cc(Br)ccc1OC	94.8%
COC(=O)c1cn(NC(=O)C2CCCCC2)c(=O)c2ccccc12	94.3%
CC(C)Sc1nc(N)c2c3c(sc2n1)CN(C)CC3	101%
CCOC(=O)N1CCC(NC(=O)C(NC(=O)C2CCCCC2)C(C)C)CC1 (stereo not given)	93%
CCOc1cc(C2C(C(=O)c3ccco3)=C(O)C(=O)N2CCc2ccccc2)ccc1O (stereo not given)	97.2%
COc1cc2c(cc1OC)C(C(=O)Nc1cccc(C)n1)C(c1cccnc1)N(C)C2=O (stereo not given)	91.7%
CCCC(=O)Nc1cc(C)c(NC(=O)Cc2ccccc2)cn1	98.2%
Cc1cccc(C)c1NC(=O)CSc1nnc([C@@H]2CCCN2C(=O)OC(C)(C)C)o1	96.3%
COc1cc(C2/C(=C(\O)c3cc(C)ccc3C)C(=O)C(=O)N2CCN(C)C)ccc1O (stereo not given)	100%
Cc1cc(C)nc(NS(=O)(=O)c2ccc(NC(=O)c3cccs3)cc2)n1	97.7%
CC1CCCN(c2nc3c(c(=O)n(C)c(=O)n3C)n2Cc2ccccc2)C1 (stereo not given)	85.9%
OCC1(c2cc(C(F)(F)F)n[nH]2)CCCCC1	91.4%
Cn1cc(S(=O)(=O)CC(=O)Nc2ccc3c(c2)OCCO3)c2ccccc21	106%
S=c1nc(-c2ccccc2)n(CCN2CCOCC2)c2c1CCCC2	92.6%
Cc1cc(C)n(-c2cc(=O)n(C)c(=O)n2C)n1	92.3%
CN(C)/C=N/c1c(C#N)cnn1-c1nc2ccccc2s1	102%
CC(C)N(C(=O)C1CC(=O)OC12CCCCC2)C(C)C (stereo not given)	99.1%
Cc1cccc(N2CCN(c3nc4ccccc4n4cnnc34)CC2)c1C	49.3%
Cc1ccc(C(=O)N2CCN(C)CC2)cc1S(=O)(=O)N1CCCCC1	90.1%
Brc1cc(Br)c2ncnc(N3CCCCC3)c2c1	15.9% (active)
